Inconclusive results are not listed. Calls of active or inactive are those of the source. Rule for the calls: active = hit-call score of the fitted dose curve at least 0.9, where 1 is the maximum; inconclusive = response in the unintended direction; inactive = score below 0.9.

This experiment in a line: CCTE_Harrill_HTTr_CellCount_MCF7: CCTE's Cell Proliferation Assessment for the High-Throughput Transcriptomics (HTTr) Platform, Harrill Lab (AID 2284012).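 Note: intended direction is loss of nuclei count meaning fewer cells.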 In outline:
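Chemicals in eight-point dilution series are added to MCF-7 cells for six hours, nuclei are stained with Hoechst and imaged, and per-well nuclei counts are fitted in both directions relative to DMSO controls.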
With `CC(C)(OO)c1ccccc1`, the outcome was inactive. As for `CC(=O)OC(c1ccccc1)C(Cl)(Cl)Cl` (centres undefined), the entry is “inactive”; as for `CCN1CCC2(CC1)COc1cc3c(cc12)N(C(=O)c1ccc(-c2ccc(-c4nnc(C)o4)cc2C)cc1)CC3`, “inactive”. As for `Oc1ccc(-c2ccccc2)cc1`, the entry is “inactive”. Regarding `O=C(O)C(Cl)(Cl)Cl`, the outcome was inactive. On to `CCCCCCCCCl`, for which the outcome was inactive.

Take `Oc1c(I)cc(I)cc1I`: the compound was classed as inactive. The result for `O=S(=O)(c1ccc(Cl)cc1)c1ccc(Cl)cc1` reads “inactive”; that for `ClC1(Cl)C2(Cl)C3(Cl)C4(Cl)C(Cl)(Cl)C5(Cl)C3(Cl)C1(Cl)C5(Cl)C24Cl` (centres undefined), “inactive”.

For the origin of these results see PubChem BioAssay (EPA / NIEHS).
